# Experimental data: publication PMC7862700, “An all-to-all approach to the identification of sequence-specific readers for epigenetic DNA modifications on cytosine”
# Key:
# Assay in all cases: DAPPL (digital affinity profiling via proximity ligation, sequencing); 10 mM Tris-HCl pH 7.5, 50 mM NaCl, 1 mM DTT, 4% glycerol, room temperature, 30 min; GST-TFs on glutathione beads, 16-mer random dsDNA library, 0.1% formaldehyde crosslink after washing; high values mean tight binding
# FEV = molecular target: T1, FEV (Homo sapiens, UniProt Q99581 1-238); conditions: protein: recombinant; tags: N-terminal GST; dsDNA, one strand shown
# T1 sequence: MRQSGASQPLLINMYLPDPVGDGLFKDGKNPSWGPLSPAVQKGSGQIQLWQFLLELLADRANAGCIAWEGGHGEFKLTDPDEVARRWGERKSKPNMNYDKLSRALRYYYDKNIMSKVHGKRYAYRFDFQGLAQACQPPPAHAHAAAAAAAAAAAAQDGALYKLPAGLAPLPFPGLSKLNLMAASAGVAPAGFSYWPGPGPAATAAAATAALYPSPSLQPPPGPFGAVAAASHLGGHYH
# In short: (§1)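 Binding signal is each hexamer's read frequency for a factor divided by its frequency in the tag-only sample. The factors were GST-fused human transcription factors from yeast, captured on glutathione beads, DNA-barcoded and pooled with that sample. Pools were incubated with 200 nmole of a random double-stranded 16-mer DNA library in Tris/NaCl/DTT/glycerol buffer at room temperature for 30 min, then washed, crosslinked with 0.1% formaldehyde, proximity-ligated with BsaI/T4 ligase (1 h, 37 °C), PCR-amplified and sequenced on an Illumina NextSeq500.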
# ETV5 = ETV5 (Homo sapiens, UniProt P41161 1-510); conditions: protein: recombinant; tags: N-terminal GST; dsDNA, one strand shown
# ETV5, sequence (P41161 whole entry): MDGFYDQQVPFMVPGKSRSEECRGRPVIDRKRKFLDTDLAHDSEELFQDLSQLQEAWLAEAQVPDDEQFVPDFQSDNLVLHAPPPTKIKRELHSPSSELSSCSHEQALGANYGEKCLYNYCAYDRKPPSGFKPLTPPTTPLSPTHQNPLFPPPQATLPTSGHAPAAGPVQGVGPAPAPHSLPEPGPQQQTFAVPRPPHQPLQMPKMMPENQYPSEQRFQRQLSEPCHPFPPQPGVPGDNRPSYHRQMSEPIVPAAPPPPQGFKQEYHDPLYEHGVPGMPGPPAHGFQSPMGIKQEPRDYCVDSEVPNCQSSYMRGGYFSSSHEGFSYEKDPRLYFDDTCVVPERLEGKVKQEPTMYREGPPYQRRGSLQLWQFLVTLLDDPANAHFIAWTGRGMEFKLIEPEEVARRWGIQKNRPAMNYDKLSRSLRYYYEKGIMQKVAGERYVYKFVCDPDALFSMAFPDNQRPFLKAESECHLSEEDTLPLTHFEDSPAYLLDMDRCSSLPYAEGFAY
# In short: as §1
# HSF1 = HSF1 (Homo sapiens, UniProt Q00613 1-529); conditions: protein: recombinant; tags: N-terminal GST; chain copies: 3; dsDNA, one strand shown
# HSF1, sequence (Q00613 whole entry): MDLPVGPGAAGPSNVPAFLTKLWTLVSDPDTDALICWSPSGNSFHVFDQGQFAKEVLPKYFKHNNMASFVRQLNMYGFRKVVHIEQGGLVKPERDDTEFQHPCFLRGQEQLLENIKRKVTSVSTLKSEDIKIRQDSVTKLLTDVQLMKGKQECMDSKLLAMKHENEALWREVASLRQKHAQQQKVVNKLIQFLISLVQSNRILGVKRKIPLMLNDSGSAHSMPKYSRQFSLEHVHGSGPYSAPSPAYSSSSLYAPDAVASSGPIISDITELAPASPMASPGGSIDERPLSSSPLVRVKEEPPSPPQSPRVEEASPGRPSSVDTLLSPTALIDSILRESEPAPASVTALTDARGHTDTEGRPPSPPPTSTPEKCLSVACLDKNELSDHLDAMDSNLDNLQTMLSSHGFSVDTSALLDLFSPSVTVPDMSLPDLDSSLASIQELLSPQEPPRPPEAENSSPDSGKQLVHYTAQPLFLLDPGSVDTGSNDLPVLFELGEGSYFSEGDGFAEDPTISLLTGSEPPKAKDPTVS
# In short: as §1
# ELF4 = ELF4 (Homo sapiens, UniProt Q99607 1-663); conditions: protein: recombinant; tags: N-terminal GST; dsDNA, one strand shown
# ELF4, sequence (Q99607 whole entry): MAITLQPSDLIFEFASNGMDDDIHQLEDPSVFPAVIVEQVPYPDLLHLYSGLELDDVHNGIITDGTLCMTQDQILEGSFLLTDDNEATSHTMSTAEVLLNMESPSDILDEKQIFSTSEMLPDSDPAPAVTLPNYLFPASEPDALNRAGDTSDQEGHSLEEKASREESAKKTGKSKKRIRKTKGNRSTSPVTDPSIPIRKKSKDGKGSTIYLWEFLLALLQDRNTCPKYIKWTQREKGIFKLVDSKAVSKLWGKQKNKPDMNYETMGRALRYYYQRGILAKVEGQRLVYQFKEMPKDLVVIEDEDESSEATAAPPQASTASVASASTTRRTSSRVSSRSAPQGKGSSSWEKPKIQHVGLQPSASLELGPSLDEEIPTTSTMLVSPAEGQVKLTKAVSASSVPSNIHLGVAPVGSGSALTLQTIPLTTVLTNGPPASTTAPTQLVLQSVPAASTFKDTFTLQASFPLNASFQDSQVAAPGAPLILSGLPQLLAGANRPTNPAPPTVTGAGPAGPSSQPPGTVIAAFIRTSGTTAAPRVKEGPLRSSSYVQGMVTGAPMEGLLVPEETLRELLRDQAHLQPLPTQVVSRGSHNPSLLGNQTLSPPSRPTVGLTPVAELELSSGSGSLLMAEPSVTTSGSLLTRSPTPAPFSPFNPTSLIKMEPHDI
# In short: as §1
# ELK4 = molecular target: T2, ELK4 (Homo sapiens, UniProt P28324-2 1-405); conditions: protein: recombinant; tags: N-terminal GST; dsDNA, one strand shown
# T2 sequence: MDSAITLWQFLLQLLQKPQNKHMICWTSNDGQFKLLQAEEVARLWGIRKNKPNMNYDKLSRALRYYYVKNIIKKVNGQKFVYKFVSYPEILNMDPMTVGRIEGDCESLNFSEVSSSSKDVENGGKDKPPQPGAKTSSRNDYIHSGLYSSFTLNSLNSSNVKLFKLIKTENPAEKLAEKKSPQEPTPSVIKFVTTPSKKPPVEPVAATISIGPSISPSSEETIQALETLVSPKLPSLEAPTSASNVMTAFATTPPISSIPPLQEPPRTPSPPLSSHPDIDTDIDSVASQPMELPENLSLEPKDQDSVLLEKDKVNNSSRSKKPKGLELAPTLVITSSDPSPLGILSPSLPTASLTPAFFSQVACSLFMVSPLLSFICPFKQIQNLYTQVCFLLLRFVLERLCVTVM
# In short: as §1
# ELF3 = molecular target: T3, ELF3 (Homo sapiens, UniProt P78545 1-371); conditions: protein: recombinant; tags: N-terminal GST; dsDNA, one strand shown
# T3 sequence: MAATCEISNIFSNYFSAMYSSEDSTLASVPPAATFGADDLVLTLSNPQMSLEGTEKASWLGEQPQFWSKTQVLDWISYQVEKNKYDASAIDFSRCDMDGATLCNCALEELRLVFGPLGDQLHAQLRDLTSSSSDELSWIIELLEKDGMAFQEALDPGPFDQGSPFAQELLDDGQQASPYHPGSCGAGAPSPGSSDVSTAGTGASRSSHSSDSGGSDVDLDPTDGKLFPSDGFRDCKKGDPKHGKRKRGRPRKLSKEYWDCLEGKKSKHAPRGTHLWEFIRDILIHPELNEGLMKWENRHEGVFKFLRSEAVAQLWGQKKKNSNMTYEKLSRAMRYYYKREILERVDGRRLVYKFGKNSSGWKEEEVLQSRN
# In short: as §1
# CRX = CRX (Homo sapiens, UniProt O43186 1-299); conditions: protein: recombinant; tags: N-terminal GST; dsDNA, one strand shown
# CRX, sequence (O43186 whole entry): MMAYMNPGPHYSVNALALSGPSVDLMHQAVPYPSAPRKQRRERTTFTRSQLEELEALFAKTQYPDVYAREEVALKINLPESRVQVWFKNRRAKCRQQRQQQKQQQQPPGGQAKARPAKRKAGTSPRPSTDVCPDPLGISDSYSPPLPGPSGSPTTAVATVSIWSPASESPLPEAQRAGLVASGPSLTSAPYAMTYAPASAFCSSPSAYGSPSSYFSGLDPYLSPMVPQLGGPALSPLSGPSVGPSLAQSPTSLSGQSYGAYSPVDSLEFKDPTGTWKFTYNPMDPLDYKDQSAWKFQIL
# In short: as §1
# ETV1 = ETV1 (Homo sapiens, UniProt P50549 1-477); conditions: protein: recombinant; tags: N-terminal GST; dsDNA, one strand shown
# ETV1, sequence (P50549 whole entry): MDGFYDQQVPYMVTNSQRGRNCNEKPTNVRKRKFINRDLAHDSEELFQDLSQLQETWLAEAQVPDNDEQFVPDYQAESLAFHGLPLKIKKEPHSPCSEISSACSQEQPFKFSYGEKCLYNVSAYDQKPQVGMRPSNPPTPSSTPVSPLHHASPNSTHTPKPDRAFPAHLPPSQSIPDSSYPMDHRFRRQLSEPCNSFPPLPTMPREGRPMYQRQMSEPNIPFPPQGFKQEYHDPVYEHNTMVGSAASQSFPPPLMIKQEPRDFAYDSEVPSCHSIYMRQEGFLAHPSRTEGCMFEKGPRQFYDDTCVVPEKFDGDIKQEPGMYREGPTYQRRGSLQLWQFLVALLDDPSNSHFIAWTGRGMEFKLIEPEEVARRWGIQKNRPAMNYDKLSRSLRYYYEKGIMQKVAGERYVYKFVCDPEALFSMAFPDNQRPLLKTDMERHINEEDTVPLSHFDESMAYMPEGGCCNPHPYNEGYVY
# In short: as §1
# ERF = molecular target: T4, ERF (Homo sapiens, UniProt P50548 1-548); conditions: protein: recombinant; tags: N-terminal GST; dsDNA, one strand shown
# T4 sequence: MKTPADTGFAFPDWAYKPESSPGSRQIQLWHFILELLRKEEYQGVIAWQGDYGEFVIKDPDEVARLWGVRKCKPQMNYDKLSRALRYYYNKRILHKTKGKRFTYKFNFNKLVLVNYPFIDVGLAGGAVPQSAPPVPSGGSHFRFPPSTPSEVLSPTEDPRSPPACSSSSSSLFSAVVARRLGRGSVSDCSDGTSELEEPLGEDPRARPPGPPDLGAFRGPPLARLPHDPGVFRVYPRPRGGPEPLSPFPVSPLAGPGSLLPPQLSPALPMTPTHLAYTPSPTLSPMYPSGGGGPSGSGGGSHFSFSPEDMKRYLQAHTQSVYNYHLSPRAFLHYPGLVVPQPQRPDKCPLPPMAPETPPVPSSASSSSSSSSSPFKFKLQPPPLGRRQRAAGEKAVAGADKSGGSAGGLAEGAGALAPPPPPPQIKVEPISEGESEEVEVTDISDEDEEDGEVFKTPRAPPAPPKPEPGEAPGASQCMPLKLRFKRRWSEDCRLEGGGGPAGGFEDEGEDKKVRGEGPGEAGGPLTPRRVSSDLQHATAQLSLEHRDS
# In short: as §1
# ETV3L = molecular target: T5, ETV3L (Homo sapiens, UniProt Q6ZN32 1-361); conditions: protein: recombinant; tags: N-terminal GST; dsDNA, one strand shown
# T5 sequence: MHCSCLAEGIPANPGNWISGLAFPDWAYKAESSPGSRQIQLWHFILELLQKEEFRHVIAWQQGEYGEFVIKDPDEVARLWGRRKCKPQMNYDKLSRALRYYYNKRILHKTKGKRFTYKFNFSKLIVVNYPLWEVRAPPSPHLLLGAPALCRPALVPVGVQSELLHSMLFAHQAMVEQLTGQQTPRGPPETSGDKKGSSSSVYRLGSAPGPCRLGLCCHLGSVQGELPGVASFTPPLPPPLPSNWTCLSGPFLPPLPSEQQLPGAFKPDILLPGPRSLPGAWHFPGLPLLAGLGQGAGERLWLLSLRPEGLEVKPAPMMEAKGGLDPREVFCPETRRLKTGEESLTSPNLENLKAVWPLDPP
# In short: as §1
# ETS2 = molecular target: T6, ETS2 (Homo sapiens, UniProt P15036 1-469); conditions: protein: recombinant; tags: N-terminal GST; dsDNA, one strand shown
# T6 sequence: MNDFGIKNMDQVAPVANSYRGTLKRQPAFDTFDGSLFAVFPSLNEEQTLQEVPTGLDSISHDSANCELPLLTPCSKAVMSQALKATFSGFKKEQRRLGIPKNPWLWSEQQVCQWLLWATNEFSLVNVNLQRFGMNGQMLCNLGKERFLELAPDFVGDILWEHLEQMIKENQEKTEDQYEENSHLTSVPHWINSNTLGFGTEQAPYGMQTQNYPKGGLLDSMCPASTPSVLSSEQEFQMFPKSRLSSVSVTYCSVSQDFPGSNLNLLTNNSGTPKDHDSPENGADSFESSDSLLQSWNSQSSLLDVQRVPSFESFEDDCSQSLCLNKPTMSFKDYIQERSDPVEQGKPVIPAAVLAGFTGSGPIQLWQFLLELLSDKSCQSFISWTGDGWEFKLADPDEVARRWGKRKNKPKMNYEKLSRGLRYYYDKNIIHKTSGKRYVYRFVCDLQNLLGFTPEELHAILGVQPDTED
# In short: as §1
# SPDEF = molecular target: T7, SPDEF (Homo sapiens, UniProt O95238 1-335); conditions: protein: recombinant; tags: N-terminal GST; dsDNA, one strand shown
# T7 sequence: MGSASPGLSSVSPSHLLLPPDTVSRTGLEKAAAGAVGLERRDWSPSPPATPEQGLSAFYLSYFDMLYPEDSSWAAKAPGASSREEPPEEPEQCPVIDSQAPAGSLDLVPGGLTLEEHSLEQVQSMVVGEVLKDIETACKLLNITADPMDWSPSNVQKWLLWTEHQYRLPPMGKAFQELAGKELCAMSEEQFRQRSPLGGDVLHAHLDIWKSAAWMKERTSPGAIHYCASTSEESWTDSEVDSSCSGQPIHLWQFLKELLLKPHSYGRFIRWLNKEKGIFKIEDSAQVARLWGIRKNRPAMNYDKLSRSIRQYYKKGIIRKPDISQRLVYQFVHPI
# In short: as §1
# ETV7 = molecular target: T8, ETV7 (Homo sapiens, UniProt Q9Y603 1-341); conditions: protein: recombinant; tags: N-terminal GST; dsDNA, one strand shown
# T8 sequence: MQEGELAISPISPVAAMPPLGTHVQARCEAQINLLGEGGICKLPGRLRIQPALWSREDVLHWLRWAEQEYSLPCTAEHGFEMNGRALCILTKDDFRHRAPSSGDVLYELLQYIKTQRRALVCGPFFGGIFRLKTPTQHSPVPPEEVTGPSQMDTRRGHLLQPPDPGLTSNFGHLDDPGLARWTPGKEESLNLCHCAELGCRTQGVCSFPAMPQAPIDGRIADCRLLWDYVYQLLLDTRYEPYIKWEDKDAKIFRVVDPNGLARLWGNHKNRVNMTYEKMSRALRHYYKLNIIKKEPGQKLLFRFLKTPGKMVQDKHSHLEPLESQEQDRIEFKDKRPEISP
# In short: as §1
# ELF5 = molecular target: T9, ELF5 (Homo sapiens, UniProt Q9UKW6-2 1-255); conditions: protein: recombinant; tags: N-terminal GST; dsDNA, one strand shown
# T9 sequence: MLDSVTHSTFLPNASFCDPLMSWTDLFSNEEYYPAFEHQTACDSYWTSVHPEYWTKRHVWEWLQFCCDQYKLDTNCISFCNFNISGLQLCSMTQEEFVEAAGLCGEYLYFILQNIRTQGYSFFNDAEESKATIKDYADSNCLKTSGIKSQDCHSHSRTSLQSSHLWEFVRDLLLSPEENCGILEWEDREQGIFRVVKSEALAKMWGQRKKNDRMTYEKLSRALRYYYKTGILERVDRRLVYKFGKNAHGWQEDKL
# In short: as §1
# ETV3 = molecular target: T10, ETV3 (Homo sapiens, UniProt P41162-2 1-143); conditions: protein: recombinant; tags: N-terminal GST; dsDNA, one strand shown
# T10 sequence: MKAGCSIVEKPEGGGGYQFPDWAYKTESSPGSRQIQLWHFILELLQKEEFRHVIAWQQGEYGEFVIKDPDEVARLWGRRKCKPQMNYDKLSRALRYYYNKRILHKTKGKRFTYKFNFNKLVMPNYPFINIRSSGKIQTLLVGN
# In short: as §1
# ETV6 = ETV6 (Homo sapiens, UniProt P41212 1-452); conditions: protein: recombinant; tags: N-terminal GST; dsDNA, one strand shown
# ETV6, sequence (P41212 whole entry): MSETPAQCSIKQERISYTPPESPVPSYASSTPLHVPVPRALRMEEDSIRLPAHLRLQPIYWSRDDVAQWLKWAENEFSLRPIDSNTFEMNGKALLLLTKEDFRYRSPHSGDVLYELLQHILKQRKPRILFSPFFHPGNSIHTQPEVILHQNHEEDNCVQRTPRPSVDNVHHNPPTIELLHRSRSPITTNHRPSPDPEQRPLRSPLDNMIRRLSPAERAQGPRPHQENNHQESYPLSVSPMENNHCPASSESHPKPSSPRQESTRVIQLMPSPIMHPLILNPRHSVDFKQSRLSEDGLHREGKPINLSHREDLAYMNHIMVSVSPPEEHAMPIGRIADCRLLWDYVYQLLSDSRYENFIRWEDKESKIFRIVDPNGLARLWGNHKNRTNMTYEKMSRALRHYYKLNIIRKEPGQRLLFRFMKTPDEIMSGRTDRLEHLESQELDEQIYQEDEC
# In short: as §1
sequence,measurement,setting,value
TACACG,binding signal,FEV,"1.12 fold enrichment (6-mer frequency, TF over GST control)"
same,binding signal,ETV5,"1.22 fold enrichment (6-mer frequency, TF over GST control)"
same,binding signal,HSF1,"1.04 fold enrichment (6-mer frequency, TF over GST control)"
same,binding signal,ELF4,"1.14 fold enrichment (6-mer frequency, TF over GST control)"
same,binding signal,ELK4,"1.21 fold enrichment (6-mer frequency, TF over GST control)"
same,binding signal,ELF3,"1.15 fold enrichment (6-mer frequency, TF over GST control)"
same,binding signal,CRX,"1.1 fold enrichment (6-mer frequency, TF over GST control)"
same,binding signal,ETV1,"1.16 fold enrichment (6-mer frequency, TF over GST control)"
same,binding signal,ERF,"1.06 fold enrichment (6-mer frequency, TF over GST control)"
same,binding signal,ETV3L,"1.03 fold enrichment (6-mer frequency, TF over GST control)"
same,binding signal,ETS2,"1.11 fold enrichment (6-mer frequency, TF over GST control)"
same,binding signal,SPDEF,"1.18 fold enrichment (6-mer frequency, TF over GST control)"
same,binding signal,ETV7,"1.15 fold enrichment (6-mer frequency, TF over GST control)"
same,binding signal,ELF5,"1.13 fold enrichment (6-mer frequency, TF over GST control)"
same,binding signal,ETV3,"1.08 fold enrichment (6-mer frequency, TF over GST control)"
same,binding signal,ETV6,"1.07 fold enrichment (6-mer frequency, TF over GST control)"
